Among the data in PubChem BioAssay (NCI) are growth values, retold here.

This is part of a sample that, as a whole, favours compounds with a hit. Of some 83,000 tested, about 20% had one in any assay.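 48-hour exposure, single concentration, 96-well plates; percent growth endpoint where 0 means no net growth. Active: below 10.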 Values without a mark were called inactive. Calls of active or inactive are those of the source.

Among the test systems are NCI-H23 lung; NCI-H226 lung; NCI-H322M lung; HOP-62 NSCLC; NCI-H460 lung; HOP-92 NSCLC; NCI-H522 lung; A549/ATCC NSCLC; 786-0 renal; COLO 205 colon; DU-145 prostate; K-562 leukemia; MALME-3M melanoma; MDA-MB-231 breast; RXF 393 renal; SF-268 CNS; SF-295 CNS; SF-539 CNS; UACC-257 melanoma; M14 melanoma.
Assay in all cases: NCI-60 one-dose screen, 48 h (100 = growth as untreated, 0 = no growth, -100 = all killed)
Conditions in all cases: 10 µM unless noted

Take `O=c1oc2c(cnc3ccccc32)cc1-c1cccs1`: the growth in the experiment on NCI-H23 lung is 101%; with NCI-H226 lung, 107%; with NCI-H322M lung, 104%; in the experiment on HOP-62 NSCLC, 100%; with NCI-H460 lung, 112%; in the experiment on HOP-92 NSCLC, 102%. Besides, the growth in the experiment with NCI-H522 lung is 104%; in the experiment with A549/ATCC NSCLC, 104%; in the experiment on 786-0 renal it was 98.8%; in the experiment on COLO 205 colon, 106%; in the experiment on DU-145 prostate, 113%; with K-562 leukemia it was 94.1%. The growth was 103% in the experiment with MALME-3M melanoma; 107% in the experiment on MDA-MB-231 breast; 112% in the experiment on RXF 393 renal; 100% with SF-268 CNS; 105% with SF-295 CNS; 105% in the experiment on SF-539 CNS. Also, the growth in the experiment on UACC-257 melanoma is 108%; in the experiment on M14 melanoma it was 104%.

With `CN1CCN(Cc2ccc(NC(=O)c3cncc(C#Cc4cnn5ccccc45)c3)cc2C(F)(F)F)CC1`, the growth is -43.9% (active) with NCI-H23 lung; -11.6% (active) in the experiment with NCI-H226 lung; -2.81% (active) in the experiment with NCI-H322M lung; -15.4% (active) in the experiment on HOP-62 NSCLC; -22.5% (active) in the experiment with NCI-H460 lung; -7.15% (active) with HOP-92 NSCLC. Further, the growth in the experiment on NCI-H522 lung is -14.7% (active); with A549/ATCC NSCLC it was 4.64% (active); in the experiment with 786-0 renal it was 4.29% (active); with COLO 205 colon, -33.6% (active); in the experiment on DU-145 prostate, 4.16% (active); with K-562 leukemia, 1.13% (active). The growth with MALME-3M melanoma is -61.3% (active); in the experiment with MDA-MB-231 breast, -7.64% (active); in the experiment with RXF 393 renal it was -44.8% (active); in the experiment with SF-268 CNS it was -32.8% (active); with SF-295 CNS, 20.7%; with SF-539 CNS it was -58.4% (active). The figures for the growth with UACC-257 melanoma and in the experiment with M14 melanoma were 11% and -39.6% (active), respectively.

Take `COc1cc(/C=N/Nc2ccccc2F)cc(OC)c1OC`: the growth with NCI-H23 lung was 101%; in the experiment on NCI-H226 lung, 95.6%; with NCI-H322M lung, 91.3%; in the experiment with HOP-62 NSCLC it was 94.4%; with NCI-H460 lung it was 101%; with HOP-92 NSCLC it was 99.1%. Also, the growth in the experiment on NCI-H522 lung is 68.7%; in the experiment with A549/ATCC NSCLC, 95.5%; in the experiment on 786-0 renal it was 90.4%; in the experiment on COLO 205 colon, 109%; in the experiment on DU-145 prostate, 106%; in the experiment on K-562 leukemia, 48.5%. For the same molecule, the growth in the experiment on MALME-3M melanoma is 99%; with MDA-MB-231 breast, 81.5%; in the experiment with RXF 393 renal, 123%; in the experiment with SF-268 CNS, 83.2%; in the experiment with SF-295 CNS, 98.1%; in the experiment with SF-539 CNS, 99.3%. In addition, the growth with UACC-257 melanoma was 116%; with M14 melanoma it was 96.5%.

With `COc1ccc(C2C(C#N)=C(N)Oc3c2sc2c(Br)cccc32)cc1` (stereo not given), the growth is 36.3% in the experiment on NCI-H23 lung; 49.2% in the experiment on NCI-H226 lung; 30% in the experiment with NCI-H322M lung; 23.7% in the experiment on HOP-62 NSCLC; 12.9% in the experiment on NCI-H460 lung; 47% with HOP-92 NSCLC. For the same molecule, the growth in the experiment with NCI-H522 lung is -6.29% (active); in the experiment with A549/ATCC NSCLC it was 35.5%; with 786-0 renal it was 29.6%; in the experiment on COLO 205 colon, 2.31% (active); in the experiment with DU-145 prostate, 21.4%; in the experiment on K-562 leukemia it was 9.39% (active). Also, the growth with MALME-3M melanoma is 37%; in the experiment with MDA-MB-231 breast it was 40.5%; with RXF 393 renal it was 4.42% (active); with SF-268 CNS, 38.7%; in the experiment with SF-295 CNS it was 15.7%; with SF-539 CNS, -12.4% (active). The growth is 65.5% with UACC-257 melanoma and 6.9% (active) in the experiment on M14 melanoma.

In the case of `COc1cc2c(cc1O)[C@@]1(C)[C@H](c3ccccc3Br)OC(=O)N1CC2`, the growth is 94.3% in the experiment with NCI-H23 lung; 83.9% with NCI-H226 lung; 116% with NCI-H322M lung; 97.3% in the experiment on HOP-62 NSCLC; 96.5% in the experiment with NCI-H460 lung; 82.8% in the experiment on HOP-92 NSCLC. Besides, the growth in the experiment with NCI-H522 lung is 75.5%; in the experiment on A549/ATCC NSCLC it was 79.6%; with 786-0 renal, 104%; with COLO 205 colon, 117%; with DU-145 prostate, 101%; with K-562 leukemia, 75%. The growth is 83.1% in the experiment on MALME-3M melanoma; 95.6% with MDA-MB-231 breast; 99.5% in the experiment with RXF 393 renal; 94.7% in the experiment with SF-268 CNS; 102% in the experiment on SF-295 CNS; 95.1% in the experiment with SF-539 CNS. The growth in the experiment with UACC-257 melanoma is 83.5%; in the experiment on M14 melanoma, 88.3%.

For the molecule `COc1cc(Nc2c3ccc(Cl)cc3nc3ccc(OC)cc23)c2ncccc2c1`, the growth was 50% with NCI-H23 lung; 62.1% in the experiment with NCI-H226 lung; 47.9% with NCI-H322M lung; 50.1% with HOP-62 NSCLC; 21% in the experiment on NCI-H460 lung; -0.879% (active) with HOP-92 NSCLC. For the same molecule, the growth in the experiment with NCI-H522 lung was 49.7%; in the experiment on A549/ATCC NSCLC, 34.3%; in the experiment with 786-0 renal, 60.4%; in the experiment with COLO 205 colon it was 59.6%; in the experiment with DU-145 prostate it was 39.4%; in the experiment with K-562 leukemia, 53.2%. Further, the growth in the experiment with MALME-3M melanoma was 32.1%; with MDA-MB-231 breast it was 34%; in the experiment on RXF 393 renal, 45.5%; with SF-268 CNS it was 43.3%; in the experiment on SF-295 CNS, 46.2%; in the experiment with SF-539 CNS, 45%. Also, the figures for the growth in the experiment on UACC-257 melanoma and in the experiment with M14 melanoma were 59.6% and 49.5%, respectively.

As to `CC1=NN(c2ccc(Cl)cc2)CC1(C)N=O` (stereo not given), the growth with NCI-H23 lung is 88.4%; with NCI-H226 lung, 76.9%; with NCI-H322M lung it was 99.9%; in the experiment with HOP-62 NSCLC it was 95.8%; in the experiment with NCI-H460 lung, 95.9%; in the experiment with HOP-92 NSCLC it was 83.3%. The growth with NCI-H522 lung was 44.5%; in the experiment with A549/ATCC NSCLC, 99.9%; with 786-0 renal, 73.1%; in the experiment with COLO 205 colon, 67.3%; with DU-145 prostate, 83.9%; with K-562 leukemia it was 40.1%. Further, the growth with MALME-3M melanoma is 68.5%; in the experiment on MDA-MB-231 breast, 78.3%; with RXF 393 renal, 32.7%; with SF-268 CNS, 94.9%; with SF-295 CNS it was 101%; in the experiment on SF-539 CNS, 91%. Moreover, the growth in the experiment on UACC-257 melanoma is 90%; with M14 melanoma it was 64.9%.
